Many of the other results were omitted from the sample, so hits are more common in it than they were.
KDM5B inhibitor: Primary screen for KDM5B Histone Demethylases FDH-coupled qHTS; hit rate 2.6% among 220,000; KDM5B demethylase, FDH-coupled NADH fluorescence (FDH is formaldehyde dehydrogenase); Lysine-specific demethylase 5B (Homo sapiens), Q9UGL1; Potency, µM (top dose mostly 57.7 µM), most hits filed as inhibitors; active means well fitted inhibition curve with a large enough effect; further: 0% is about no effect; nearly all actives have a fitted effect of over 70% in size
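Inhibition is measured as reduced NADH fluorescence generation from FDH coupling to formaldehyde release. Truncated KDM5BΔAP at 200 nM final acts on H3K4me3 peptide (12.5 µM in substrate mix) in pH 7.5 HEPES buffer with Tween-20, 30 min, room temperature.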
The depositor's hits bear a star; i = inactive. Potency means the concentration at half of the fitted maximal effect.

SMILES | KDM5B inhibitor
Cc1ccc(C(=O)NC2CC2)cc1NC(=O)NC1CCCC1 | i
O=C(Cc1c(Cl)cccc1Cl)N1CCN(c2ccccc2O)CC1 | i
O=C(Cc1ccc(F)cc1)NC1CCN(c2nc3ncccc3o2)CC1 | 28µM*
COc1ccc(-c2nc(C(C)C)nc3c2CCN(C(C)=O)CC3)cc1 | i
CCCC(=O)N1CCN(c2ccc(NC(=O)C3(c4ccccc4)CCCC3)cc2)CC1 | i
Cc1ccc(CS(=O)(=O)N2CCC(C(=O)N3CCN(c4cc(Cl)ccc4C)CC3)CC2)cc1 | i
COc1ccc(C(=O)N2CCCC(n3cc(-c4nc(C(C)C)no4)nn3)C2)cc1 (stereo not given) | i
c1cc(Cn2ccc3c(N4CCOCC4)nc(-c4ccc5cn[nH]c5c4)cc32)ccn1 | 35µM*
NC(=O)Cn1ccc2cc(OCC3CCN(C(=O)CC4CC4)CC3)cnc21 | 35µM*
Cc1ccc(C(=O)/C(=C\c2cccc(Br)c2)c2nc3ccccc3o2)cc1 | i
CCc1c(C(=O)N2CCCN(C)C3(CCN(C)CC3)C2)csc1C | i
O=C(Cc1ccc(N(Cc2ccccc2)C(=O)c2ccco2)cc1)NCC1CCCO1 (stereo not given) | i
COc1ccc(CC(=O)N2CCC[C@H]2c2nc(-c3ccccc3Cl)no2)cc1 | i
COc1ccc(-c2nn3c(C(C)C)nnc3s2)cc1OC | i
Cc1cc(C(=O)N2CCCCC2)c2c(C3CCCNC3)noc2n1 (stereo not given) | i
CC(C)N1C(=O)S/C(=C/c2cn(CC#N)c3ccccc23)C1=O | i
Cc1ccccc1Cc1noc(-c2nc(-c3ccccc3F)no2)n1 | i
CC(Nc1ccc(NC(=O)c2cccc[n+]2[O-])cc1)c1ccccc1 (stereo not given) | i
CCC1Oc2ccc(NC(=O)C(C)C)cc2CN(Cc2ccccc2F)C1=O (stereo not given) | i
CN(c1ccccc1)S(=O)(=O)c1ccc(C(=O)OCn2nnc3ccccc3c2=O)cc1 | i
CC(=O)c1ccc(NC(=O)Cc2ccc3c(c2)CCC3)cc1 | i
COc1cc2c(cc1OC)C(C[C@H]1CN(S(=O)(=O)c3ccc(C#N)cc3)CC[C@H]1CC(=O)O)=NCC2 | 28µM*
c1csc(CN2Cc3[nH]cnc3C[C@H]2c2nc(-c3ccncc3)no2)c1 | 28µM*
Cc1ccc(C(=O)N2CCC(c3noc(C4CC4)n3)C2)cn1 (stereo not given) | i
O=C(c1ccc2c(c1)OCO2)N1C[C@@H]2C[C@H](C1)c1ccc(-c3cccc(C(F)(F)F)c3)c(=O)n1C2 | 28µM*
SMILES | KDM5B inhibitor
CC(C)Cn1nnnc1SCc1coc(-c2cccc(Cl)c2)n1 | i
c1ccc(-c2n[nH]c(C3CCCCN3)n2)cc1 (stereo not given) | i
OC1CC(c2cc(N3CCC(c4nc5ccccc5[nH]4)CC3)ncn2)C1 (stereo not given) | i
Cc1cc(C)cc(C(=O)N2CCN(c3cc(-c4ccccc4)[nH]n3)CC2)c1 | i
CC1c2cc3c(cc2CCN1S(=O)(=O)c1ccc(Cl)c(C(F)(F)F)c1)OCCCO3 (stereo not given) | i
COCCO[C@H]1C(=O)N(C2CCN(C(=O)c3cccn3C)CC2)[C@H]1c1ccncc1 | i
CC1=C[C@@H](CNC(=O)c2cnccn2)[C@H](C(C)C)C[C@H]1CC(=O)O | i
CCc1nc2ccc(C(=O)Nc3cccc(C)n3)cc2nc1CC | i
CC(C)(C)CC(=O)N1CC[C@H]2NC(=O)N(c3ccc(Oc4ccccc4)cc3)C(=O)[C@H]21 | i
CNC(=O)c1cc(NC(=O)CCn2nc(-c3ccc(Cl)cc3)c3ccccc3c2=O)ccc1OC | i
O=C(c1cccc(F)c1)N1CCC(c2nc(C3CCOCC3)no2)C1 (stereo not given) | i
O=C(CCC1CCCN(S(=O)(=O)c2ccccc2)C1)N1CCN(c2ccccn2)CC1 (stereo not given) | 22µM*
NC(=O)c1ccc(Nc2cnc3ccc(-c4ccccc4)nn23)cc1 | i
CC(C)c1ccc(C(=O)N2CCCC[C@H](N(C)C)C2)c(=O)n1C | i
N#Cc1cccc(COC(=O)c2ccc(N3CCOCC3)nc2)c1 | i
COc1ccc(-c2ccc3c(n2)CN(C)C(=O)CO3)cc1 | 35µM*
O=C1CN(C(=O)Cn2c(=O)c3c(ncn3Cc3ccccc3)n(Cc3ccccc3)c2=O)CCN1 | i
COc1ccc(N2C(=O)C3(CCCCC3)C2C(=O)NCCCN2CCCCC2)cc1 (stereo not given) | i
Cc1cc(C)c(CNC(=O)c2cc(-c3ccccc3)cc3c2OCCN3C(C)C)c(=O)[nH]1 | 35µM*
Cc1ccc(-c2ccc3nnc(CNC(=O)c4ccc(N(C)C)cc4)n3n2)cc1C | i
Cc1ccccc1CNC(=O)COc1ccc(-c2nc(C(C)C)no2)cc1 | i
Cc1cc(N2CCNC(c3ccccc3)C2)n2nc(C)c(C)c2n1 (stereo not given) | i
COCCn1c(SC(C)C(=O)NC(N)=O)nnc1-c1cccc(C)c1 (stereo not given) | i
Cc1ccc2nc(/C(C#N)=C/c3cc(I)cc(I)c3OCc3ccccc3)[nH]c2c1 | i
CCC1(N2CCN(C(=O)c3cc(F)ccc3Cl)CC2)CCN(C(=O)C(C)C)C1 (stereo not given) | i
SMILES | KDM5B inhibitor
CCc1ccc(NC(=O)c2cc(CN3CCOCC3)on2)cc1 | i
COc1cccc(-c2ccc3c(n2)CNC(=O)CO3)c1 | 32µM*
Cc1noc(C)c1-c1ccc2c(n1)CN(Cc1ccc(F)cc1)C(=O)CO2 | i
Cc1ccc(CN2CCN(C(=O)C3Cn4cccc4C(=O)N3Cc3cccnc3)CC2)cc1 (stereo not given) | i
Fc1ccc(NC(=S)NC2CC2)cc1Cl | i
O=C(NCc1cccc(F)c1)C1=Cc2cc(Br)ccc2OC1 | i
Cn1nc(C(=O)OCC(=O)Nc2ccc(S(=O)(=O)N3CCCCC3)cc2)c2ccccc2c1=O | i
Cc1c(CNC(=O)c2ccc3nc(-c4ccc(F)cc4)cn3c2)cnn1C | 28µM*
O=C(Cn1nc(C(=O)O)c2ccccc2c1=O)Nc1ccc(OC(F)F)cc1 | i
COCCCNc1nc2c(c(=O)n(C)c(=O)n2C)n1Cc1cccc(Cl)c1 | i
C=CCO[C@@H]1CCN2C(=O)c3cc(-c4ccc(OC)cc4)ccc3NC(=O)[C@H]12 | 35µM*
Cc1noc(C)c1-c1nc(CS(=O)(=O)c2ccc(Cl)cc2)no1 | i
C=CCNC(=O)c1ccccc1CSc1nc2ccccc2o1 | i
CCCN1C(SCC(=O)Nc2ccc(CC)cc2)=NS(=O)(=O)c2ccccc21 | i
Cc1cc2c(c(=O)n(-c3ccccc3)c(=O)n2CC(=O)Nc2ccccc2Cl)n1C | i
O=C(NCc1ccccn1)C1CCC(CNS(=O)(=O)c2ccccc2)CC1 (stereo not given) | i
O=C(c1n[nH]c2c1CCCC2)N1CCc2c(nc3cc(-c4ccccc4)[nH]n3c2=O)C1 | 16µM*
Cc1noc2c(NC(C)C)cc(-c3ccc(Cl)cc3)nc12 | i
CCc1ccc(N2C(=O)CN(S(C)(=O)=O)CC2(C)C(=O)NCc2ccccc2)cc1 (stereo not given) | i
CCOC(=O)Cn1c(CN2CCN(c3ccccc3F)CC2)nc2c1c(=O)n(C)c(=O)n2C | i
CN1CCCN(C(=O)CCC[C@@H]2[C@H]3CCCN4CCC[C@@H](CN2Cc2ccccc2)[C@@H]34)CC1 | i
CNC(=O)NCc1cccc(OC)c1 | i
CC(OC(=O)c1cc2ccccc2[nH]1)C(=O)N(C(C)C)C(C)C (stereo not given) | i
COc1ccc(Cl)cc1C(=O)N1CCCC(c2[nH]ccc2C(N)=O)C1 (stereo not given) | i
O=C1NC2(CCCCCC2)NN1c1ccc(Br)cc1 | i
